Source: PubChem BioAssay
HepG2 tox: qHTS for Inhibitors of TGF-b: Cytotox Counterscreen; HepG2 CAGA-GFP viability, ATP luminescence, 18 h; Potency, µM (doses to about 46.1 µM), for inactives: top-dose activity change, negative = cytotoxicity, actives largely listed as cytotoxic; hit rate 0.76% among 410,000; AID 588856, 2011; note: potency is the fitted concentration of half-maximal effect
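CellTiter-Glo luminescence gave cytotoxicity after 18 hours at 37 degrees C. The cells were HepG2 CAGA-GFP in 1% FBS DMEM, stimulated with 500 pg/mL TGF-beta after compound addition. %Activity was normalised to no-cell wells (complete cell-killing) and DMSO (no toxicity), and curves were fitted and classified.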
IL-1B inflam inh: qHTS for Inhibitors of Inflammasome Signaling: IL-1-beta AlphaLISA Primary Screen; THP-1 LPS/ATP IL-1B secretion, AlphaLISA, 16 h; stronger effect = lower value; activity change, % at 57.5 µM; hit rate 4.7% among 360,000; AID 743279, 2014; in the data active = activity change below about -50%; inconclusive = mostly about -30% to -49%; note: % is set by controls: 0 for no effect and ±100 for the full control effect
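Secreted IL-1B measured by AlphaLISA bead assay after 16 h compound exposure of THP-1 cells; compounds (final up to 57.5 uM) added 1 h before LPS (250 ng/mL) and ATP (1.25 mM) stimulation; lower signal means less secretion.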
TDP1 block: qHTS Assay for Inhibitors of Tyrosyl-DNA Phosphodiesterase (TDP1); Potency, µM (top dose mostly 130 µM), without a hit: at the top dose activity change, negative = inhibition, hits mostly inhibitors; recombinant TDP1, AlphaScreen DNA substrate cleavage; Tyrosyl-DNA phosphodiesterase 1 (Homo sapiens), Q9NUW8; hit rate 0.28% among 350,000; note: potency is the fitted concentration of half-maximal effect; % is set by controls: 0 for no effect and ±100 for the full control effect; nearly all actives have a fitted effect of over 40% in size
Target sequence (Q9NUW8 whole entry, looked up): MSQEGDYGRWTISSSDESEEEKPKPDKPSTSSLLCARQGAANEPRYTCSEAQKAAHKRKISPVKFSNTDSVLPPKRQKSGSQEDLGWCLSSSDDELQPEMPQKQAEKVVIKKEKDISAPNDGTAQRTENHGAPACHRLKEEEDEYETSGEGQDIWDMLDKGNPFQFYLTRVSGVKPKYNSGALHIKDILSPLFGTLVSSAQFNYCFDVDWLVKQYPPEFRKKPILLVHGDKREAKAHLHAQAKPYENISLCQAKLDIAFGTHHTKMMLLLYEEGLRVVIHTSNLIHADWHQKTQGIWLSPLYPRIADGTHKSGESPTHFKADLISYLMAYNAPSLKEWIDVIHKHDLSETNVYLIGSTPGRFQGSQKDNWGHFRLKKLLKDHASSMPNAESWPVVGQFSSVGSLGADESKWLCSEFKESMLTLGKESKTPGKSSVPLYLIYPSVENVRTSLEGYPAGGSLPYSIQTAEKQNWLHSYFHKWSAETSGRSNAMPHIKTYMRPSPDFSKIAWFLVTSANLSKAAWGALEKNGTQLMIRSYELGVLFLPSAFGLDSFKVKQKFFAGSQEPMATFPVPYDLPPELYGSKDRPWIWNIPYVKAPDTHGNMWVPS
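Recombinant E. coli-expressed Tdp1 (1 nM) preincubated with compound 15 min at RT, then 5'-biotin/3'-phosphotyrosine-FITC DNA substrate (15 nM) added for 5 min. AlphaScreen beads (10 ug/ml) added, 10 min RT; tyrosine-FITC cleavage read as signal loss.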
DT40 TDP1 CPT: qHTS for Inhibitors of human tyrosyl-DNA phosphodiesterase 1 (TDP1): qHTS in cells in presence of CPT | hit rate 12% among 420,000 | chicken DT40 Tdp1-/-;hTDP1 cells + 20 nM CPT, ATP luminescence, 48 h | Potency, µM (top dose mostly 46.2 µM), for the others: at the highest dose activity change, negative = growth inhibition, usual class: inhibitors; note: potency is the fitted concentration of half-maximal effect; % is set by controls: 0 for no effect and ±100 for the full control effect; nearly all actives have a fitted effect of over 55% in size
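Chicken DT40 Tdp1-/- cells complemented with human TDP1, 400 cells/well, exposed to compounds plus 20 nM camptothecin for at least 48 h at 37 C; viability read as ATP content by CellTiter-Glo luminescence.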
TDP1 cell noCPT: qHTS for Inhibitors of human tyrosyl-DNA phosphodiesterase 1 (TDP1): qHTS in cells in absence of CPT; DT40 Tdp1-/- hTDP1 cells, no CPT, ATP luminescence, 48 h; Potency, µM (titrated, usually from 46.2 µM), for inactives: at the top dose activity change, negative = growth inhibition, usual class: inhibitors; hit rate 15% among 420,000; note: potency is the fitted concentration of half-maximal effect; % is set by controls: 0 for no effect and ±100 for the full control effect; nearly all actives have a fitted effect of over 55% in size
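Compound effects on proliferation are scored in DT40 Tdp1-/-;hTDP1 cells in the absence of CPT. ATP levels (CellTiter-Glo luminescence) are recorded after a ≥48 hr, 37 °C incubation.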
TGFb inhibitor: qHTS for Inhibitors of TGF-b. HepG2 CAGA-GFP TGF-b/SMAD3 reporter, GFP fluorescence, 18 h; TGF-beta stimulated, 500 pg/mL final. Potency, µM (highest dose often 46.1 µM), for the others: top-dose activity, negative = inhibition, actives largely listed as inhibitors. hit rate 1.2% among 410,000. AID 588855, 2011; note: potency is the fitted concentration of half-maximal effect; % is set by controls: 0 for no effect and ±100 for the full control effect; nearly all actives have a fitted effect of over 65% in size
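Per well, imaged GFP fluorescence of HEPG2 CAGA-GFP cells gives the signal; cells get compound, then TGF-beta (500 pg/mL final), 18 h at 37 degrees C; %Activity versus -TGF-beta and +DMSO controls.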
* = called active by the depositor; ? = inconclusive; / = no result shown; [ ] = remark or other dose. Shown are actives, neighbours in structure and some others; about 18% of the full set was active somewhere. Unless noted, calls come from the whole dose curve; as a rule, active = well fitted curve in the direction sought with a large enough effect; inconclusive = small, poorly fitted or top-dose-only effect, or another doubt; inactive = no such curve, though single readings can be large; an effect the other way counts as inactive or inconclusive.

SMILES | HepG2 tox | IL-1B inflam inh | TDP1 block | DT40 TDP1 CPT | TDP1 cell noCPT | TGFb inhibitor
COc1cccc(CN2C(=O)N(c3ccc(C)cc3)C(=O)C2CC(=O)Nc2cc(OC)cc(OC)c2)c1 (stereo not drawn) | -27% | / | 3% | 13µM* | 7.3µM* | -25%
O=C(COC(=O)/C=C/c1cccc(Cl)c1)NC1CCCC1 | 4% | 10 | 2% | 4% | 5% | -1%
Cc1ccc(-c2nn(-c3ccc(F)cc3)c3c2cnc2cc(F)c(F)cc23)cc1 | 3% | / | 5% | -1% | ? | -23%
O=C(NC1CCCCC1)C(C1CC1)n1c(=O)c(-c2ccco2)nc2ccccc21 (stereo not drawn) | / | 2 | / | ? | 10µM* | /
Cc1c(C(=O)NC2CCCCCC2)sc2ncnc(NCC3CCCO3)c12 (stereo not drawn) | / | / | / | -4%[9.04 µM] | ? | /
N#CCCN(Cc1ccccc1)C(C(=O)NC1CCCCC1)C1CC1 (stereo not drawn) | -3% | 8 | / | 16µM* | 15µM* | -19%
COc1cccc(N2CC(NC(=O)c3cc4ccccc4o3)CC2=O)c1 (stereo not drawn) | -10% | / | 8% | -8% | -16% | 0%
COC(=O)CC1Oc2ccc(Cl)cc2-n2cc(-c3ccccc3)nc21 (stereo not drawn) | -6% | / | -1% | 21µM* | 13µM* | 26%
N#Cc1c(SCc2ccccc2)nc(N2CCOCC2)c2c1CCCC2 | 17% | 24 | -7% | 5% | -29% | -4%
COc1ccc(NC2CCCN(Cc3cccc4cnccc34)C2)cc1 (stereo not drawn) | -25% | 17 | / | ? | 21µM* | -26%
CCc1ccc2c(c1)/C(=N/OC)C(=O)N2 | -3% | -8 | 4% | ? | 21µM* | -2%
Cc1nc(-c2ccc(C)c(N3CCN(C(=O)Nc4ccc(Br)cc4)CC3)c2)no1 | -13% | / | 3% | ? | 21µM* | -26%
COC(=O)[C@@H](NC(=O)NCc1ccccc1Cl)C(C)C | -4% | -4 | 1% | -13% | -11% | -7%
C/C(=N/NC(=O)Cc1ccccc1)c1ccc(C)s1 | 1% | -13 | -6% | 0% | -21% | 14%
Cc1csc(SCc2ccc(C(=O)O)cc2)n1 | 6% | -15 | 7% | 2% | -1% | -6%
CCOC(=O)N1CCC(NS(=O)(=O)c2ccc(C)c(Cl)c2)CC1 | 7% | 34 | 4% | ? | 6.5µM* | 2%
NS(=O)(=O)c1ccc(NC(=O)/C=C/c2cn(-c3ccccc3)nc2-c2cccc(Cl)c2)cc1 | -45% | 14 | 3% | ? | 29µM* | ?
COCC(C)NC(=O)c1cc(OC)cc(OC)c1 (stereo not drawn) | -1% | -15 | 1% | -13% | -29% | 5%
COc1ccc(OC)c(NC(=O)Nc2nc(C(C)N)cs2)c1 (stereo not drawn) | 0% | -69* | / | -29% | ? | -4%
O=C(NCc1ccco1)C(c1ccccc1)N(C(=O)Cc1cccs1)c1ccccc1F (stereo not drawn) | -24% | ? | 8% | ? | 26µM* | 0%
CCOC(=O)Cc1csc(N/N=C\c2ccc(N(C)C)cc2)n1 | -2% | -10 | / | -15% | -23% | 15%
Nc1ccc2nc(-c3ccccc3)cnc2c1 | -16% | -4 | / | 0% | -23% | 0%
O=C(Nc1cccc(F)c1)C1CCN(C(=O)N2CCOc3ccccc32)CC1 | -14% | -26 | / | ? | ? | -23%
CC1CCN(c2c([N+](=O)[O-])c(=O)oc3ccccc23)CC1 | -2% | -14 | 3% | 16µM* | 23µM* | 7%
CCCCN(C)C(=O)Cc1c(OC)ccc2cc(Br)ccc12 | -38% | 14 | 0% | 23µM* | 18µM* | ?
SMILES | HepG2 tox | IL-1B inflam inh | TDP1 block | DT40 TDP1 CPT | TDP1 cell noCPT | TGFb inhibitor
CCc1ccccc1N(C)C(=O)c1sc2nc3n(c(=O)c2c1C)CCCCC3 | -16% | / | 6% | ? | ? | -10%
Nc1ccccc1C(=O)NCCCN1CCN(c2cccc(Cl)c2)CC1 | -6% | ? | / | -14% | -22% | -2%
COc1ccccc1-n1cc(CN2CCCC(CO)(Cc3cccc(Cl)c3)C2)cn1 (stereo not drawn) | -46% | 0 | 0% | ? | 23µM* | ?
CC(NCc1cccs1)C(=O)NC1CCCCC1 (stereo not drawn) | 1% | -62* | -6% | -30% | -1% | 4%
CC(C)C(=O)c1cn(CC(=O)NCc2ccco2)c2ccccc12 | 14% | 19 | -2% | ? | -17% | 0%
CC1=NN(c2ccccc2)C(=O)/C1=C/N(C)C | -14% | 9 | 8% | ? | 4% | 0%
CN1CC(=O)N(CC(=O)NC2CCCCC2)C1=O | 5% | 11 | -3% | -3% | -2% | 24%
O=C(NCCc1ccccc1Cl)c1sc2ncccc2c1-n1cccc1 | -3% | / | 5% | 23µM* | ? | ?
COc1ccc(-c2ccc(C)cc2)cc1C1C2C=CCC(C)C2C(=O)N1Cc1ccccc1 (stereo not drawn) | 0% | / | -4% | / | / | -10%
CN(C)/C=N/c1c(C#N)cnn1-c1ncnc2sc(-c3ccccc3)cc12 | 3% | -16 | 3% | 21µM* | 18µM* | ?
Cc1cc2n(n1)CCCN2C(=O)Nc1cccc(C)c1C | 1% | / | 0% | -14% | -10% | -5%
O=C(Nc1ccc(-c2csc(-c3ccccc3)n2)cc1)c1ccccc1Cl | -3% | -11 | 6% | 21µM* | ? | -11%
Cc1ccc(CCNc2ncnc3onc(-c4ccc(F)cc4)c23)cc1 | 0% | / | 4% | -1% | 2% | 10%
